Experiment [1] in a line: binders of probe aFSTL3 on microarray, primary screen, stem cell growth factor project, biochemical, small-molecule microarray, fluorescence 635/667 (AID 1064).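 Further: measures binding of the biotinylated anti-FSTL3 antibody to printed compounds.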 The conditions noted are these: higher = more signal.
Experiment [2] is described as follows: binders from COS7 lysate, DM2A8 probe, primary screen, torsin A project, cell lysate, small-molecule microarray, fluorescence 635/667 (AID 1065). The conditions noted are these: higher = more signal, COS7 lysate expressing mutant human TOR1A.
Experiment [3] in a line: binders of probe aFGF2 on microarray, primary screen, stem cell growth factor project, biochemical, small-molecule microarray, fluorescence 635/667 (AID 1067).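 Further: measures binding of biotinylated aFGF2 protein to printed compounds on slides; z-score merges feature fluorescence and signal-to-noise across triplicate slides.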 Particulars: higher = more signal.
The nature of experiment [4]: binders of probe aFGF10 on microarray, primary screen, stem cell growth factor project, biochemical, small-molecule microarray, fluorescence 635/667 (AID 1071).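 Further: score merges 667 nm spot intensity and signal to noise from triplicate slides.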 Particulars: higher = more signal.
In experiment [5] the target is Neurogenic locus notch homolog protein 2 (Homo sapiens) (UniProt Q04721). Nature of the experiment: Notch2 binders on small-molecule microarrays, primary screen, biochemical, small-molecule microarray, 635 nm fluorescence, stem cell growth factors (AID 1073). The conditions noted are these: Notch2 binding, higher = more signal.
Sequence of Neurogenic locus notch homolog protein 2 (Homo sapiens) (Q04721 whole entry, looked up, canonical isoform): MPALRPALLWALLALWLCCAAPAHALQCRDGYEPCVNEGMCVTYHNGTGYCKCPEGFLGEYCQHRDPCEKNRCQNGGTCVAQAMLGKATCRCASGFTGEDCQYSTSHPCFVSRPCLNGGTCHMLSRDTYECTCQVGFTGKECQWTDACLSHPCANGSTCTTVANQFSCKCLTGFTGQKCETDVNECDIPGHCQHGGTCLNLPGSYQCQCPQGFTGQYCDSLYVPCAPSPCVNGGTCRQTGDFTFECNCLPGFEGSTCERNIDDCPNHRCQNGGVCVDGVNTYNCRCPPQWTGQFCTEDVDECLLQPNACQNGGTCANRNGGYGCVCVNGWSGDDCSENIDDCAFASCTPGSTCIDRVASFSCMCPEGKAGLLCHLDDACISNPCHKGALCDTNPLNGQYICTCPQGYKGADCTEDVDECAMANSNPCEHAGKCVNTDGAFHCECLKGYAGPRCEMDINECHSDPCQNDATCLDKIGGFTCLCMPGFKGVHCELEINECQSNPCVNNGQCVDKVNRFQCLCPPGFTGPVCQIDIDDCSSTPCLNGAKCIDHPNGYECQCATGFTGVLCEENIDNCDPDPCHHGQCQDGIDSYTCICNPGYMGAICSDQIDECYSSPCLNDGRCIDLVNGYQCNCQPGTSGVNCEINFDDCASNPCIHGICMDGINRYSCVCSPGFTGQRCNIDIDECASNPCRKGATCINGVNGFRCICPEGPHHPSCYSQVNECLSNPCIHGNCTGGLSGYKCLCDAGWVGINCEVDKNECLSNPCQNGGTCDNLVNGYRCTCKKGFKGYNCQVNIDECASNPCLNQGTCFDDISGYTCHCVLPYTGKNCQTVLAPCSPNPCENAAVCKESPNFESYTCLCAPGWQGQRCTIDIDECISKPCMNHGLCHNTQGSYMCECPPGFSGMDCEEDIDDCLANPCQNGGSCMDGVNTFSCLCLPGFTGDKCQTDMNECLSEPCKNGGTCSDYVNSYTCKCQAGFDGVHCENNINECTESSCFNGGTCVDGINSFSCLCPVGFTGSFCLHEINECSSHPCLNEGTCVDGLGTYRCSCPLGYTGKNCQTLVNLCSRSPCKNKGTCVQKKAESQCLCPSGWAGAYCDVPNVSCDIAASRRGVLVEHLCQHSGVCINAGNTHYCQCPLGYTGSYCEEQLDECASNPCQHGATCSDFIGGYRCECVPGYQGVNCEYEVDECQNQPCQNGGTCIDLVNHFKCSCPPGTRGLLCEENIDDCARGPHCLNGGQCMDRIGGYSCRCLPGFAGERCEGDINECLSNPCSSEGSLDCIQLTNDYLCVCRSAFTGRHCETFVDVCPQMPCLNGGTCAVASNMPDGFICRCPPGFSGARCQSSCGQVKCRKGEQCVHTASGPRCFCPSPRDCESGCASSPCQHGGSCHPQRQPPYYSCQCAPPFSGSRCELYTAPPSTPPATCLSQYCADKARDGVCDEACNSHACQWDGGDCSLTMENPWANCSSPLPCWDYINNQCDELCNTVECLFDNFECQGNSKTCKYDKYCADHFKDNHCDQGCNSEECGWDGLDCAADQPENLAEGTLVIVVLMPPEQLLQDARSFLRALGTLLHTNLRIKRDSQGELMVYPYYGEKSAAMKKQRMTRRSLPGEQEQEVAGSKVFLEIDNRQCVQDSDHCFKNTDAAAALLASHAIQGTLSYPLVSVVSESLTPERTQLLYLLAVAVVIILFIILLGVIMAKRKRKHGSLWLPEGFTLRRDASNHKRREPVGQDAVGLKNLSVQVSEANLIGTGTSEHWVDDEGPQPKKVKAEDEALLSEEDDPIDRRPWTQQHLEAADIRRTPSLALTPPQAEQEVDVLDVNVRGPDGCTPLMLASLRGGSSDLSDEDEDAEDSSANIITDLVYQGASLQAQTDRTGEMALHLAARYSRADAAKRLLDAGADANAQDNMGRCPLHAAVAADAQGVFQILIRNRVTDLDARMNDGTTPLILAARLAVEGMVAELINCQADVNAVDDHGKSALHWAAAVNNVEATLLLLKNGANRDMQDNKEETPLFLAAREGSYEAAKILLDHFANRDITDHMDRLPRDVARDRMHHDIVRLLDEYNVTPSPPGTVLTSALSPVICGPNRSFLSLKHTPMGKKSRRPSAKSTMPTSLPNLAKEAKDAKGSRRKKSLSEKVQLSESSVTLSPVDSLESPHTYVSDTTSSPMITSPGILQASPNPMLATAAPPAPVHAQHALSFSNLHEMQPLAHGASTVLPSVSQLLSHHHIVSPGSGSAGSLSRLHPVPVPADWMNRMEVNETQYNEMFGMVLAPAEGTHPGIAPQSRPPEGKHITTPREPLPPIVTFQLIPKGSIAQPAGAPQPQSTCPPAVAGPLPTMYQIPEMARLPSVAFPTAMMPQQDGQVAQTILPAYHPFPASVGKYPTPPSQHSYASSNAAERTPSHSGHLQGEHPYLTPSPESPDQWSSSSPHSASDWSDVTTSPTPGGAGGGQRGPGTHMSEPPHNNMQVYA
Experiment [6] addresses Pro-neuregulin-1, membrane-bound isoform (Homo sapiens) (UniProt Q02297). The experiment can be described thus: NRG1 binders on small-molecule microarrays, primary screen, psychiatric disease protein project, biochemical, small-molecule microarray, fluorescence 635/667 (AID 1075).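 Further: score combines 667 nm spot fluorescence with signal to noise.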 The conditions noted are these: NRG1 binding, 635 nm fluorescence, higher = more signal.
Experiment [7] deals with Neuregulin-1 EGF-like domain. Nature of the experiment: binders of neuregulin-1 EGF-like domain, primary screen, biochemical, small-molecule microarray, 635 nm fluorescence (AID 1081).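 Further: binding of the protein to compounds printed on small-molecule microarray slides.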 Particulars: small-molecule microarray binding, higher = more signal.
The nature of experiment [8]: FRG1 promoter luciferase signal modulators, primary screen, FRG1 inhibition for FSHD, cell-based, C2C12 myotubes, firefly/Renilla luciferase, luminescence (AID 1084). Particulars: higher = more signal, called active from +8 up or from −8 down.
The nature of experiment [9]: binders of probe aFST on microarray, primary screen, stem cell growth factor project, biochemical, small-molecule microarray, fluorescence 635/667 (AID 1086).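 Further: score merges 667 nm fluorescence with signal-to-noise of each printed compound spot.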 Particulars: higher = more signal.
A short description of experiment [10]: binders of probe aHhip on microarray, primary screen, stem cell growth factor project, biochemical, small-molecule microarray, fluorescence 635/667 (AID 1087).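 Further: score merges spot fluorescence at 667nm with spot signal to noise ratio.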 The conditions noted are these: higher = more signal.

These results are taken from PubChem BioAssay.

Activity calls are given as the source filed them.

Sequence of Pro-neuregulin-1, membrane-bound isoform (Homo sapiens) (Q02297 whole entry, looked up, the tested form may be a part, canonical isoform): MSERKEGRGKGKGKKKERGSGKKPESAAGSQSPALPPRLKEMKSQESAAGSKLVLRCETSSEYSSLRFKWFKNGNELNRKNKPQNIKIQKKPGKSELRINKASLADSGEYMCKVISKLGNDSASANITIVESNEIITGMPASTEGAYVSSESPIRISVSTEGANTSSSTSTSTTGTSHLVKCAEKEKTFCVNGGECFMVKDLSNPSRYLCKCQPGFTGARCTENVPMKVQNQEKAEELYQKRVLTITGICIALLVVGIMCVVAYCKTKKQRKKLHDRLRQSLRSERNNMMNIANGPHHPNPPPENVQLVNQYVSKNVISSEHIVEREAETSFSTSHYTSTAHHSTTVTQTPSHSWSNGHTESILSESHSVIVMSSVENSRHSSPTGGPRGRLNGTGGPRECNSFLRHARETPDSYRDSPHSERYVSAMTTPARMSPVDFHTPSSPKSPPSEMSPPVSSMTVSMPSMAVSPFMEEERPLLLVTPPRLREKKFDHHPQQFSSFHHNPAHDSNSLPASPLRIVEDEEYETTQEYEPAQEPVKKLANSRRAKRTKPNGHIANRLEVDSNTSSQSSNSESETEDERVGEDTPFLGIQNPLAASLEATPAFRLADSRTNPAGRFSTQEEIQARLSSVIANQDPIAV

On to `CN1C(=O)C2C=CC(C(O)C3CC=CCC3)N(NC(=O)OC(C)(C)C)C2C1=O` (stereo not given), for which the composite z-score in [1] is -0.138; in experiment [2] it was 0.23; in experiment [3], 0.218; in experiment [4] it was 0.752; in experiment [5], 1.29; in experiment [6] it was 1.64. Besides, the composite z-score in experiment [7] was 1.21; in experiment [9] it was 0.879; in [10] it was -0.0296. For the same compound, the z-score in experiment [8] was 2.23 (inactive).

For the compound `COCCCN1C(=O)[C@@]2(Cc3ccccc31)c1ccccc1C(=O)N(Cc1ccccc1C(F)(F)F)[C@H]2c1ccc(CO)cc1`, the composite z-score in [1] is -0.774; in [2], 0.356; in [3], -0.123; in [4] it was -0.179; in experiment [5] it was -0.16; in experiment [6], -0.0485. Besides, the values for the composite z-score in experiment [7], in [9] and in experiment [10] were 0.848, 0.222 and -0.526, respectively. Also, in experiment [8], the z-score is -0.0864 (inactive).

As for `CCOc1cc(C(O)C2C=CC3C(=O)N(c4ccccc4)C(=O)C3N2Nc2ccccc2)ccc1O` (stereo not given), the composite z-score in experiment [1] stood at 0.259; in experiment [2] it was 0.107; in [3], 0.252; in [4], 1.03; in experiment [5] it was 0.66; in experiment [6] it was 1.8. The composite z-score in experiment [7] is 1.2; in experiment [9], 0.771; in [10], -0.189. Further, in experiment [8], the z-score was 0.893 (inactive).

For `CCCC[C@H]1OB(O)C[C@H]2C1=C(COc1ccccc1)C[C@H]1C(=O)N(C)C(=O)[C@H]12`, the composite z-score is -0.32 in experiment [1]; -0.353 in experiment [2]; -0.085 in experiment [3]; 0.121 in [4]; 0.85 in experiment [5]; 0.0746 in experiment [6]. The values for the composite z-score in experiment [7], in experiment [9] and in experiment [10] were 0.462, 1.2 and -0.0754, respectively. Further, the z-score in experiment [8] is -0.153 (inactive).

As to `C#CCNC(=O)[C@H](Cc1ccccc1)NC(=O)CCC(=O)O`, the composite z-score in experiment [1] is -0.0733; in experiment [2] it was -0.267; in experiment [3], -0.158; in [4], -0.704; in [5] it was -1.46; in [6], -0.592. Also, the composite z-score was -0.33 in experiment [7], 1.03 in experiment [9] and -0.0994 in experiment [10]. Besides, in [8], the z-score was 0.338 (inactive).

In the case of `CCCC=C(CCC)[C@@H](NC(=O)Oc1ccc(F)cc1)c1ccc(C(=O)OC)cc1`, the composite z-score was 0.415 in [1]; 0.175 in experiment [2]; 0.0883 in experiment [3]; 0.48 in experiment [4]; 1.52 in experiment [5]; -0.454 in experiment [6]. Also, the composite z-score in experiment [7] was 0.482; in [9] it was 0.794; in [10] it was -0.121. In addition, in experiment [8], the z-score was -3.81 (inactive).

As for `CCCC[C@@H]1C[C@H]1[C@@H](NC(=O)c1ccco1)c1ccc(C(=O)OC)cc1`, the composite z-score in [1] is 0.238; in experiment [2], -0.0736; in experiment [3] it was -0.124; in experiment [4], 0.286; in experiment [5], -0.253; in experiment [6] it was 0.0609. Besides, the composite z-score in experiment [7] is -0.216; in experiment [9] it was 0.285; in experiment [10] it was 0.379. Also, the z-score in [8] was -0.0679 (inactive).

For the compound `CCCCCC1=C2CNC(CCC)(C(=O)OC)C=C2C(C)C1=O` (stereo not given), the composite z-score is 0.327 in experiment [1]; 0.0422 in [2]; -0.0074 in [3]; 0.159 in experiment [4]; 1.14 in experiment [5]; 0.92 in [6]. Besides, the composite z-score worked out at 0.993 in experiment [7], 0.21 in experiment [9] and 1.96 in experiment [10]. In addition, the z-score in experiment [8] is 0.488 (inactive).

Consider `CN1C(=O)C2C=CC(C(O)c3ccccc3)N(Nc3ccccc3)C2C1=O` (stereo not given), for which the composite z-score was 0.527 in experiment [1]; -0.214 in [2]; 0.0444 in experiment [3]; -1.06 in experiment [4]; -0.0125 in experiment [5]; 0.151 in experiment [6]. The composite z-score was 0.547 in experiment [7], 0.261 in [9] and -0.301 in [10]. Moreover, in experiment [8], the z-score is 0.527 (inactive).

`CC(C)OC(=O)C=C1C[C@@H](c2ccccc2C(F)(F)F)O[C@@H](c2ccccc2C(F)(F)F)O1`: the composite z-score in experiment [1] is -0.173; in experiment [2], -0.11; in experiment [3], -0.0924; in experiment [4], -0.443; in experiment [5] it was 0.647; in experiment [6], 0.113. For the same compound, the composite z-score in experiment [7] is -0.0471; in experiment [9], 0.2; in [10], -0.0994. Moreover, in experiment [8], the z-score was 0.009 (inactive).

As for `C#CCN(CC1=CCCCC1)[C@H](c1ccccc1Br)[C@@H](O)Cc1ccccc1`, the composite z-score in experiment [1] was 0.727; in experiment [2] it was 0.518; in [3] it was -0.176; in [4], -0.123; in experiment [5], -0.978; in experiment [6] it was 0.251. Moreover, the composite z-score is 0.928 in experiment [7], -0.967 in experiment [9] and -0.166 in experiment [10]. Also, in [8], the z-score was -2.16 (inactive).

For the compound `COc1ccc(C(=O)Nc2ccc(CN3C(=O)[C@@]4(O[C@@H](CC(=O)N5CCC[C@H]5CO)[C@H]([Si](C)(C)c5ccc(OC)cc5)[C@H]4C)c4ccccc43)cc2)cc1`, the composite z-score is -0.172 in [1]; 0.195 in experiment [2]; -0.0202 in experiment [3]; 0.577 in [4]; 1.47 in experiment [5]; 1.3 in [6]. Further, the composite z-score in experiment [7] stood at 1.16; in experiment [9], 0.543; in [10] it was 0.176. Moreover, the z-score in [8] is -4.05 (inactive).

Regarding `[N-]=[N+]=Nc1ccccc1C[C@]1(C(N)=O)N=C(c2ccc(OCCCO)cc2)O[C@H]1c1ccccc1`, the composite z-score in experiment [1] turned out to be 0.235; in experiment [2], 0.327; in experiment [3], 0.0931; in [4], 0.373; in [5] it was 0.361; in experiment [6], 1.82. The composite z-score in experiment [7] was 1.22; in experiment [9], 0.85; in experiment [10], -0.0237. The z-score in experiment [8] is -3.01 (inactive).

`C=CCN1C(=O)[C@]2(O[C@H](CCO)[C@@H]([Si](C)(C)c3ccc(OC)cc3)[C@@H]2C)c2cc(N3CCCCC3=O)ccc21`: the composite z-score in experiment [1] is -0.5; in experiment [2], 0.897; in experiment [3] it was -0.0291; in [4] it was 0.428; in experiment [5], 1.15; in [6], 1.42. The composite z-score in [7] is 1.24; in [9] it was 0.645; in experiment [10], -0.13. Also, the z-score in experiment [8] was -3.81 (inactive).

As for `COc1ccc(CCNC(=O)[C@@H]2c3ccccc3C(=O)N(C3Cc4ccccc4C3)[C@H]2c2ccc(CO)cc2)cc1`, the composite z-score in [1] is 0.287; in experiment [2] it was -0.249; in experiment [3], 0.0628; in experiment [4], 0.219; in experiment [5], -0.395; in experiment [6], 1.49. Moreover, the composite z-score in [7] was 1.05; in [9], -0.183; in experiment [10], 0.113. For the same compound, the z-score in experiment [8] was -1.06 (inactive).

`CCOC(=O)C[C@H]1[C@H](OC(=O)c2cc3ccccc3oc2=O)[C@@H](NC(=O)Cc2ccc(OC)cc2)c2cc(OCCCO)ccc2N1C(=O)c1ccccc1`: the composite z-score is -0.356 in experiment [1]; 0.41 in experiment [2]; -0.076 in experiment [3]; 0.379 in experiment [4]; 0.359 in [5]; 0.199 in [6]. For the same compound, the composite z-score in experiment [7] was 0.385; in [9] it was 0.164; in experiment [10], -0.199. Moreover, the z-score in experiment [8] is 1.57 (inactive).
